Data published in PubChem BioAssay (NCI).
The panel holds about 79,000 compounds, 15% with a hit somewhere; the sample as a whole holds those more often. Activity calls are given as the source filed them. Rule as the data show it: active = growth inhibition above about 70%; inactive = the rest.

assay: NCI Yeast Anticancer Drug Screen. Data for the mec2-1 strain (AID 157); conditions: S. cerevisiae mec2-1 strain, at 50.0 µM (retest, dose inferred, filed as 5.0), stronger effect = higher value
How it was run: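 Growth inhibition is read against vehicle-treated controls after compound exposure of the mec2-1 yeast strain, which is defective in DNA damage repair or cell cycle control.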

| Compound | growth inhibition |
| --- | --- |
| CCCCCC(C1SC(=S)NC1=O)C1SC(=S)NC1=O (stereo not given) | 1% (inactive) |
| CC(C)C1=CC2=CC(=O)C3C(C)(C)CCCC3(C)C2=C(O)C1=O (stereo not given) | 94% (active) |
| CCOC(=O)C[n+]1c(C)sc2ccccc21 | 28% (inactive) |
| OCc1c(-c2cccc3ccccc23)sc(-c2cccc3ccccc23)c1CO | 85% (active) |
| CC1=C(C#N)C(=O)OC1(C)C(CC(=O)c1ccccc1)c1ccccc1 (stereo not given) | 6% (inactive) |
| O=c1oc2c3ccc4ccccc4c3n(CCCN3CCCCC3)c2c2ccccc12 | 17% (inactive) |
| Cc1cc(NC(=S)SCc2ccc(F)cc2)ccc1Br | 100% (active) |
| Cc1ccc(C2C(O)=C(c3ccccc3)Sc3ccc(C)cc32)cc1 (stereo not given) | 77% (active) |
| COC(=O)/C=C1/OC(c2ccccc2)=CC1=O | 8% (inactive) |
| COc1ccccc1NC(=O)CC(=O)N1N=C(c2ccccc2)C(N=Nc2ccc(Cl)cc2)C1=O (stereo not given) | 21% (inactive) |
| CC(=O)NC1=C(Nc2ccc(-c3ccc(NC4=C(NC(C)=O)C(=O)c5ccccc5C4=O)cc3)cc2)C(=O)c2ccccc2C1=O | 99% (active) |
| CCCCCCC(O)CCOC(C)=O (stereo not given) | 0% (inactive) |
| CCn1nc(-c2ccccc2)c2c1N(C)c1ccccc1-n1c(-c3ccccc3)nnc1-2 | 99% (active) |
| CC1(CCC(=O)O)c2ccc3ccccc3c2Oc2c1ccc1ccccc21 | 94% (active) |
| CCN1/C(=C\c2cc(C)nc(-c3ccccc3)[n+]2C)C=Cc2ccccc21 | 99% (active) |
| Cc1ccccc1N1C(=O)c2ccccc2C1=O | 11% (inactive) |
| O=C(Oc1ccccc1)C1CCCCC1C(=O)Oc1ccccc1 (stereo not given) | 10% (inactive) |
| Cc1cccc2c1C1c3c(C)cccc3C(O)CC1CC2O (stereo not given) | -4% (inactive) |
| CC(C)c1cc2c(cc1O)C(O)C1(O)CCCC(C)(C)[C@H]1CC2 (stereo not given in full) | 100% (active) |
| C/C=C/c1ccc(OCC(=O)O)c(OC)c1 | -18% (inactive) |

| Compound | growth inhibition |
| --- | --- |
| Nc1ccc(S(=O)(=O)NCc2nccs2)cc1 | 58% (inactive) |
| N#CC(NNC(=O)c1ccccc1O)c1c(O)ccc2ccccc12 (stereo not given) | 51% (inactive) |
| Oc1ccc(Cl)cc1Cc1cc(Cl)cc(Cc2cc(Cl)ccc2O)c1O | 98% (active) |
| O=C1CN(CCN2CCOCC2)CC(=O)N2Cc3ccccc3CN12 | 55% (inactive) |
| CC1CCC(SC2CC(=O)CCC2=O)CC1 (stereo not given) | 99% (active) |
| Clc1ccc(OCC2CO2)c(Cl)c1 (stereo not given) | 40% (inactive) |
| CN=C(N)N/N=C(\C)c1ccc2c(ccc3ccccc32)c1 | 99% (active) |
| Cc1cc(O)c(/C=N/c2nc(-c3cccc([N+](=O)[O-])c3)cs2)c(=O)o1 | 100% (active) |
| COc1cccc2c1OC(c1ccc(Cl)cc1)C([N+](=O)[O-])=C2 (stereo not given) | 95% (active) |
| COc1ccc(C(=O)C2C(=O)C(=O)OC2C2OC(=O)C(=O)C2C(=O)c2ccc(OC)cc2)cc1 (stereo not given) | -3% (inactive) |
| CCCCCCCCCCCCCCCCOc1ccc(S(=O)(=O)N/N=c2/sc3ccc(S(=O)(=O)O)cc3n2C)cc1C(=O)O | 63% (inactive) |
| O=C(Nc1ccc(F)cc1)N1CCCCC1 | 29% (inactive) |
| C[CH2][Sn]([CH2]C)([O]C(=O)c1cc(OC)c(OC)c(OC)c1)[O][Sn]([CH2]C)([CH2]C)[O]C(=O)c1cc(OC)c(OC)c(OC)c1 | 91% (active) |
| C/C(O)=C(/C=N/C(=S)Nc1ccc(S(N)(=O)=O)cc1)C(=O)Nc1ccccc1C | -4% (inactive) |
| CC(C)CC(N)C(=O)NNc1ccccc1 (stereo not given) | 96% (active) |
| CCC(C(c1ccc(Cl)cc1)c1ccc(Cl)c(Cl)c1)[N+](=O)[O-] (stereo not given) | 17% (inactive) |
| O=C(O)c1nc2cc(C(F)(F)F)ccc2nc1Nc1ccc(F)cc1 | 66% (inactive) |
| Nc1nc(-c2ccccn2)cc2cc(Cl)ccc12 | 100% (active) |
| CC1(c2ccccc2)NC(=O)N(CC(=O)N(c2ccccc2)c2ccccc2)C1=O (stereo not given) | 33% (inactive) |
| O/N=C(/Cc1ccccc1)c1ccc2c(c1)OCO2 | -11% (inactive) |

same assay, conditions: S. cerevisiae mec2-1 strain, at 50.0 µM, stronger effect = higher value

| Compound | growth inhibition |
| --- | --- |
| CCCCCC(C1SC(=S)NC1=O)C1SC(=S)NC1=O (stereo not given) | 93.2% (active) |
| CC(C)C1=CC2=CC(=O)C3C(C)(C)CCCC3(C)C2=C(O)C1=O (stereo not given) | 89.8% (active) |
| CCOC(=O)C[n+]1c(C)sc2ccccc21 | 40.1% (inactive) |
| OCc1c(-c2cccc3ccccc23)sc(-c2cccc3ccccc23)c1CO | 92.8% (active) |
| CC1=C(C#N)C(=O)OC1(C)C(CC(=O)c1ccccc1)c1ccccc1 (stereo not given) | 4.45% (inactive) |
| O=c1oc2c3ccc4ccccc4c3n(CCCN3CCCCC3)c2c2ccccc12 | 82.8% (active) |
| Cc1cc(NC(=S)SCc2ccc(F)cc2)ccc1Br | 92.8% (active) |
| Cc1ccc(C2C(O)=C(c3ccccc3)Sc3ccc(C)cc32)cc1 (stereo not given) | 2.45% (inactive) |
| COC(=O)/C=C1/OC(c2ccccc2)=CC1=O | 91.7% (active) |
| COc1ccccc1NC(=O)CC(=O)N1N=C(c2ccccc2)C(N=Nc2ccc(Cl)cc2)C1=O (stereo not given) | 0.6% (inactive) |
| CC(=O)NC1=C(Nc2ccc(-c3ccc(NC4=C(NC(C)=O)C(=O)c5ccccc5C4=O)cc3)cc2)C(=O)c2ccccc2C1=O | 99.5% (active) |
| CCCCCCC(O)CCOC(C)=O (stereo not given) | -13.2% (inactive) |
| CCn1nc(-c2ccccc2)c2c1N(C)c1ccccc1-n1c(-c3ccccc3)nnc1-2 | 99% (active) |
| CC1(CCC(=O)O)c2ccc3ccccc3c2Oc2c1ccc1ccccc21 | 96.2% (active) |
| CCN1/C(=C\c2cc(C)nc(-c3ccccc3)[n+]2C)C=Cc2ccccc21 | 98.1% (active) |
| Cc1ccccc1N1C(=O)c2ccccc2C1=O | 98.8% (active) |
| O=C(Oc1ccccc1)C1CCCCC1C(=O)Oc1ccccc1 (stereo not given) | 26.4% (inactive) |
| Cc1cccc2c1C1c3c(C)cccc3C(O)CC1CC2O (stereo not given) | 23.1% (inactive) |
| CC(C)c1cc2c(cc1O)C(O)C1(O)CCCC(C)(C)[C@H]1CC2 (stereo not given in full) | 93.7% (active) |
| C/C=C/c1ccc(OCC(=O)O)c(OC)c1 | 98.2% (active) |

| Compound | growth inhibition |
| --- | --- |
| Nc1ccc(S(=O)(=O)NCc2nccs2)cc1 | 50% (inactive) |
| N#CC(NNC(=O)c1ccccc1O)c1c(O)ccc2ccccc12 (stereo not given) | 38.9% (inactive) |
| Oc1ccc(Cl)cc1Cc1cc(Cl)cc(Cc2cc(Cl)ccc2O)c1O | 97.3% (active) |
| O=C1CN(CCN2CCOCC2)CC(=O)N2Cc3ccccc3CN12 | 24.1% (inactive) |
| CC1CCC(SC2CC(=O)CCC2=O)CC1 (stereo not given) | 99.2% (active) |
| Clc1ccc(OCC2CO2)c(Cl)c1 (stereo not given) | 91.5% (active) |
| CN=C(N)N/N=C(\C)c1ccc2c(ccc3ccccc32)c1 | 91.2% (active) |
| Cc1cc(O)c(/C=N/c2nc(-c3cccc([N+](=O)[O-])c3)cs2)c(=O)o1 | 30% (inactive) |
| COc1cccc2c1OC(c1ccc(Cl)cc1)C([N+](=O)[O-])=C2 (stereo not given) | 89% (active) |
| COc1ccc(C(=O)C2C(=O)C(=O)OC2C2OC(=O)C(=O)C2C(=O)c2ccc(OC)cc2)cc1 (stereo not given) | -7.3% (inactive) |
| CCCCCCCCCCCCCCCCOc1ccc(S(=O)(=O)N/N=c2/sc3ccc(S(=O)(=O)O)cc3n2C)cc1C(=O)O | 78.7% (active) |
| O=C(Nc1ccc(F)cc1)N1CCCCC1 | 47% (inactive) |
| C[CH2][Sn]([CH2]C)([O]C(=O)c1cc(OC)c(OC)c(OC)c1)[O][Sn]([CH2]C)([CH2]C)[O]C(=O)c1cc(OC)c(OC)c(OC)c1 | 12.7% (inactive) |
| C/C(O)=C(/C=N/C(=S)Nc1ccc(S(N)(=O)=O)cc1)C(=O)Nc1ccccc1C | 81.7% (active) |
| CC(C)CC(N)C(=O)NNc1ccccc1 (stereo not given) | 84.2% (active) |
| CCC(C(c1ccc(Cl)cc1)c1ccc(Cl)c(Cl)c1)[N+](=O)[O-] (stereo not given) | -4.05% (inactive) |
| O=C(O)c1nc2cc(C(F)(F)F)ccc2nc1Nc1ccc(F)cc1 | 68.2% (inactive) |
| Nc1nc(-c2ccccn2)cc2cc(Cl)ccc12 | -5.45% (inactive) |
| CC1(c2ccccc2)NC(=O)N(CC(=O)N(c2ccccc2)c2ccccc2)C1=O (stereo not given) | 23.6% (inactive) |
| O/N=C(/Cc1ccccc1)c1ccc2c(c1)OCO2 | 4.9% (inactive) |
